# Bioassay records: PubChem, National Center for Advancing Translational Sciences (NCATS)
# ALOX15 inhib: 15-hLO (ALOX15) enzyme inhibition; P16050; 74,000 compounds, 1.4% hits; Potency, µM (highest dose often 57.1 µM), inactives show top-dose activity change, negative = inhibition, hits mostly inhibitors; AID 887; purified 15hLO-1, xylenol orange hydroperoxide absorbance; also: % is scaled to controls: 0 for no effect and ±100 for the full control effect; nearly all actives have a fitted effect of over 55% in size
# Target sequence (P16050 whole entry, looked up): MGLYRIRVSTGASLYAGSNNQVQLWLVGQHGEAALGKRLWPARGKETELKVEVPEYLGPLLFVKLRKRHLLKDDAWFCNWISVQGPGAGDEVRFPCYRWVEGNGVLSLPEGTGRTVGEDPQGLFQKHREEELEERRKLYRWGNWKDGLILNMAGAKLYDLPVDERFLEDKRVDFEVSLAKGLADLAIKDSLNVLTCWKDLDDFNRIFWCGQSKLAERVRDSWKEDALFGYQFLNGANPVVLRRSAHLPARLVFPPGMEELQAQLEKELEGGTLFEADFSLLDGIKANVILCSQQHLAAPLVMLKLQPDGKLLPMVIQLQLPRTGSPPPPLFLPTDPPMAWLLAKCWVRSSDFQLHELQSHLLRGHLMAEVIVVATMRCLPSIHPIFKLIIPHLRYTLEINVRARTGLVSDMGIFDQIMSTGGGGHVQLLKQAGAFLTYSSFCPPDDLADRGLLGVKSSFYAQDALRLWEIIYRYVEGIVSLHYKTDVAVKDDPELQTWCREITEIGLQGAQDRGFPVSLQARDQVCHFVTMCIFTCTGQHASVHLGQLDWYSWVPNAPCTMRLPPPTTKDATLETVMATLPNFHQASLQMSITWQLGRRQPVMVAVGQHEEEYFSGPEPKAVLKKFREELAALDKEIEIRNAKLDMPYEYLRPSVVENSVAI
#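 Compounds were preincubated 15 min at room temperature with 40 nM purified human enzyme (25 mM Hepes pH 7.5, 0.01% Triton X-100); 50 uM arachidonic acid reacted 6 min. Fe-xylenol orange detection, 30 min, absorbance ratio 573/405 nm.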
# TSHR agonist: agonists of human thyroid stimulating hormone receptor; P16473; HEK293-CNG-TSHR cells (CNG channel as cAMP sensor), membrane potential dye, cAMP; Potency, µM (highest dose often 57.1 µM), without a hit: at the top dose activation, actives largely listed as activators; 73,000 compounds, 0.48% hits; AID 926; active = well fitted activation curve with a large enough effect in the main read-out, with a control signal flat, not every such curve was filed as active; inconclusive = small, poorly fitted or top-dose-only effect, or a change in a side signal; inactive = no such curve, though single readings can be large or run the other way; % of control where 0% means no effect;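 also: the control signal comes from parental cells without the receptor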
#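 cAMP rise detected as CNG-channel membrane depolarization by fluorescent dye (emission 590 nm), 30 min after compound, following 60 min dye loading containing 100 uM RO 20-1724 at room temperature. Cells: TSHR/CNG HEK 293, with parental CNG HEK 293 as control.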
# FLuc inh: firefly luciferase inhibition; purified firefly luciferase, luminescence, 8 min; 72,000 compounds, 2.2% hits; Potency, µM (top dose mostly 57.1 µM), without a hit: top-dose activity change, negative = inhibition, most hits filed as inhibitors; also: % is scaled to controls: 0 for no effect and ±100 for the full control effect; nearly all actives have a fitted effect of over 40% in size
#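 Titration-based qHTS; buffer 50 mM imidazole pH 7.2, 50 mM KCl, 7 mM MgCl2, 10 uM ATP, 0.01% Tween 20, 0.05% BSA; luciferase/luciferin detector mix added after compound; 8 min, ambient; luminescence.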
# PK Bst: modulators of Bacillus stearothermophilus pyruvate kinase; purified pyruvate kinase, luminescence ATP production; ribose 5-phosphate activator present at AC10; Potency, µM; 51,000 compounds, 1.2% hits; AID 361; in the data active = potency below about 11 µM; inconclusive = mostly about 12 µM to 25 µM;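 the screen sought inhibitors and activators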;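 also: scaled between full activation by ribose 5 phosphate and full inhibition by luteolin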
# HEK293 cAMP cs: raises cAMP in parental HEK293 cells, TSHR agonist counter-screen; parental HEK293 CNG cAMP sensor, membrane potential fluorescence; Potency, µM (series often up to 57.1 µM), for inactives: top-dose activation, actives largely listed as activators; 73,000 compounds, 2.5% hits; AID 938; also: % of control where 0% means no effect; nearly all actives have a fitted effect of over 55% in size
#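 Parental HEK 293 cells stably expressing a cAMP-gated CNG channel were loaded with membrane potential dye containing 100 uM RO 20-1724 for 60 min. Compound added for 30 min; depolarization read as fluorescence intensity at 590 nm.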
# Tau filament bind: binders of human tau filaments; AID 596; recombinant tau filaments, thioflavin S fluorescence, 15 h; filaments grown with octadecylsulfate alongside compound; Potency, µM (series often up to 57.1 µM), inactives show at the highest dose activity change, negative = inhibition; P10636; 71,000 compounds, 2% hits;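 also: % is scaled to controls: 0 for no effect and ±100 for the full control effect; actives lower thioflavin S fluorescence by blocking filaments or displacing dye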
#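 ThS-based fibril read: tau 1 uM final, inducer ODS 30 uM final, 37 C for 15 h, ex 450/em 510 nm.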
# Active calls of the source: *; i = inactive; ? = inconclusive; . = no result given; [ ] = dose if it differs, or a comment. Hits are enriched below; roughly 7.8% of the tested compounds scored in any of these assays. Unless noted, calls follow the shape of the dose curve; as a rule, active = well fitted curve in the direction sought with a large enough effect; inconclusive = small, poorly fitted or top-dose-only effect, or another doubt; inactive = no such curve, though single readings can be large; an effect the other way counts as inactive or inconclusive. Potency is read from the fitted curve at half-maximal effect.
SMILES,ALOX15 inhib,TSHR agonist,FLuc inh,PK Bst,HEK293 cAMP cs,Tau filament bind
Cc1oc(-c2ccc(Cl)cc2)cc1-c1nn2c(-c3ccoc3C)nnc2s1,?,?,0%,?,32µM*,10%
c1ccc(-n2ncc3c(NCC4CCCO4)ncnc32)cc1 (stereo not drawn),.,.,-27%[25.5 µM],i,.,.
COc1ccc(-c2csc(N(CCCN(C)C)C(=O)c3cccs3)n2)cc1,5%,?,2%,i,?,87%
CCCC(=O)N(c1ccc(F)cc1)C1C=CS(=O)(=O)C1 (stereo not drawn),3%,5%[11.4 µM],4%,>57,7%,7%
CCCCn1c(CN(C)Cc2ccccc2)nc2c1c(=O)n(C)c(=O)n2C,5%,?,0%,>57,16µM*,15%
Cc1noc(C)c1-c1ccc2ncnc(N3CCOCC3)c2c1,8%,1%,0%[2.29 µM],.,3%,-5%
c1csc(CNc2nc(-c3ccc4c(c3)OCO4)nc3ccccc23)c1,?,14%,-1%[2.29 µM],.,15%,260%
COc1ccc(N/C(C)=C2/C(=O)C(=O)N(CCO)C2c2ccc(Br)cc2)cc1 (stereo not drawn),-6%,?,3%,>57,?,16µM*
CCCCCCCCCCCCCCCC(O)C(N)CO (stereo not drawn),.,.,2%[25.5 µM],>26,.,.
CCCc1cc(=O)oc2cc(C)c(CN3CCCC3)c(O)c12,13µM*,.,3%,>57,2%,13µM*
O=C(CC(SCCO)c1ccc(F)cc1)c1ccco1 (stereo not drawn),-2%,.,-3%,>57,-13%,-8%
O[C@H](CNc1ccccn1)c1ccccc1,0%[11.4 µM],-1%[11.4 µM],2%[11.4 µM],.,-5%[11.4 µM],36%[11.4 µM]
Nc1c(N2CCOCC2)cc(Cl)c2nonc12,0%,-16%,1%,?,-10%,?
COc1ccccc1-c1ccc2ncnc(N(C)C)c2c1,-7%,?,3%[2.29 µM],.,?,14%
Cc1cc(NC(=O)CCCC(=O)NCc2cccs2)no1,20µM*,3%,-5%,.,8%,164%
CC(C)(C)c1ccc(-c2conc2N)cc1,-6%,9%,10µM*,?,14%,-17%
COc1cccc(-n2c(COc3ccc(C)cc3)nnc2SCC(N)=O)c1,-18%,0%,0%,>57,2%,-6%
CN(/N=C\c1ccccc1O)c1ccc2ccccc2n1,1%[11.4 µM],-2%[11.4 µM],-26%[11.4 µM],.,-6%[11.4 µM],-2%[11.4 µM]
Cc1cc(NC(=O)c2ccccc2Oc2ccccc2)no1,0%,?,0%,>57,?,0%
Cc1ccc(C)c(OCCCC(=O)Nc2ccc(N3CCOCC3)cc2)c1,?,5%,-1%,>57,14%,8%
CO[C@@H]1/C=C\CC(=O)N2CCC[C@@H]2C(=O)OC[C@@H](C)C(=O)OC[C@H]1C,-1%[11.4 µM],-14%[11.4 µM],0%[11.4 µM],.,-1%[11.4 µM],.
CC(C)Oc1cc(O)c2c(=O)c(-c3ccc(O)cc3)coc2c1,-22%,?,13µM*,.,?,34%
O=C(CC1Nc2ccccc2NC1=O)NCc1cccnc1 (stereo not drawn),16µM*,-5%,2%,>57,14%,-8%
CCN1C(C)=C(C(=O)OC)C(c2ccccc2)N2C(=O)[C@](O)(C(=O)OC)CC(C#N)=C12 (stereo partly drawn),7%[11.4 µM],-2%[11.4 µM],.,.,-5%[11.4 µM],.
CCc1ccccc1OC[C@@H](O)CN[C@H]1CCCc2ccccc21,-10%[25.6 µM],?,-14%,.,40µM*,13µM*
SMILES,ALOX15 inhib,TSHR agonist,FLuc inh,PK Bst,HEK293 cAMP cs,Tau filament bind
CCOC(=O)c1c(C)[nH]c2ccc3c(c12)CN1CCc2cc(OC)ccc2[C@@H]1O3,-1%[25.6 µM],?,1%,.,-59%,2.5µM*
Cc1cc(C)c(S(=O)(=O)Nc2ccccc2C(F)(F)F)c(C)c1,-28%[25.6 µM],?,3%,.,40µM*,i
Cc1csc(SCC(=O)c2ccc(S(=O)(=O)N3CCOCC3)cc2)n1,20µM*,-2%,0%,>57,-1%,-9%
O=c1c(O)c(-c2ccccc2)oc2ccc3occc3c12,1%,.,.,.,.,.
COc1ccc(NC(=O)Nc2ccc3c(c2)N(C)C(=O)CS3)cc1OC,-24%,-16%,?,.,-2%,20µM*
CCN1C(=O)C2(Nc3ccccc3-c3nc4ccccc4n32)c2cc(OC)ccc21 (stereo not drawn),-17%,?,-10%,>57,7.9µM*,33%
Clc1ccc(-c2nc3nc4ccccc4nc3n2Cc2ccco2)cc1,-3%,?,-3%,>57,?,?
N#CC(C(=O)OC1CCCCC1)c1nc2ccccc2nc1N1CCCCC1 (stereo not drawn),4%,?,3%,>57,?,20%
CCOC(=O)N1CCN(c2nc3ccccc3nc2C(C#N)C(=O)NCCc2ccccc2)CC1 (stereo not drawn),-11%,-9%,2%,>57,13%,4µM*
CCSc1ccc2c(c1)N(CCCN1CCN(C)CC1)c1ccccc1S2,3%[25.6 µM],2%[25.6 µM],-6%[25.5 µM],.,-1%[25.6 µM],4µM*
COc1ccccc1CC(=O)N1CCN(c2cccc(C(F)(F)F)c2)CC1,-13%[11.4 µM],?,2%,.,?,8%[11.4 µM]
OC[C@@H]1O[C@@H](n2cnc3c(NCc4ccco4)ncnc32)[C@H](O)[C@H]1O,.,19%,-2%[11.4 µM],.,-1%,12%
Cc1cc(C(F)(F)F)nc(SCC(=O)NC2CC3CCC2C3)n1 (stereo not drawn),-6%,8%,0%,>57,1%,8%
CC(C)C(NC(=O)c1ccccc1NC(=O)c1ccco1)C(=O)O (stereo not drawn),14%,?,1%,>57,32µM*,-8%
Cc1ccc(C(=O)N2CCCC(c3nc4c(nnn4Cc4ccccc4)c(=O)[nH]3)C2)cc1 (stereo not drawn),7%,?,1%,>57,25µM*,32%
COc1cccc(Nc2ncc3nc(CCc4ccccc4)c(=O)n(Cc4cccs4)c3n2)c1,3%,?,1%[11.4 µM],.,?,-7%
O=C(c1cnccn1)N1CCC2(CCCN(c3cccc(-c4ccccc4)c3)C2)CC1,-17%,?,1%[11.4 µM],.,?,3%
Cc1ccnc(NC(=O)Nc2ccc(F)cc2)c1,3%,6%,10µM*,.,18%,59%
COc1cccc2c(=O)n(CC(=O)N3CCCc4ccccc43)ccc12,-6%,11%,-1%,.,8%,13µM*
N#Cc1cccc(-c2nc3cnc(Oc4cccc(Cl)c4)nc3n(C3CC3)c2=O)c1,-2%,-2%,0%[11.4 µM],.,-7%,10µM*
N=c1c(C(=O)NCc2ccc(F)cc2)cc2c(=O)n3ccccc3nc2n1CCCN1CCOCC1,3%,-6%,2%,>57,17%,0.79µM*
CC(C)OC(=O)CSc1nnc(-c2cnccn2)n1Cc1ccco1,5%,19%,3%,>57,9%,-12%
COc1ccc2nc(NC(=O)c3ccoc3C)sc2c1,-22%,-5%,3.2µM*,i,5%,69%
Nc1nonc1-c1nc2ccccc2n1CC(=O)N1CCN(c2ccc(F)cc2)CC1,-1%,?,2%,>57,25µM*,38%
